A selection: hits, their analogues and other compounds. The true share with any hit is near 3.6%.
TRHR enhancer: allosterically enhances the human TRH receptor. P34981. enhancement, % at 2 µM. TRHR cells, fluo-8 calcium fluorescence, EC20 TRH enhancement. 360,000 tested, 0.66% active; in the data active means enhancement above about 30%; further: 0% is about no effect
Target sequence (P34981 whole entry, looked up): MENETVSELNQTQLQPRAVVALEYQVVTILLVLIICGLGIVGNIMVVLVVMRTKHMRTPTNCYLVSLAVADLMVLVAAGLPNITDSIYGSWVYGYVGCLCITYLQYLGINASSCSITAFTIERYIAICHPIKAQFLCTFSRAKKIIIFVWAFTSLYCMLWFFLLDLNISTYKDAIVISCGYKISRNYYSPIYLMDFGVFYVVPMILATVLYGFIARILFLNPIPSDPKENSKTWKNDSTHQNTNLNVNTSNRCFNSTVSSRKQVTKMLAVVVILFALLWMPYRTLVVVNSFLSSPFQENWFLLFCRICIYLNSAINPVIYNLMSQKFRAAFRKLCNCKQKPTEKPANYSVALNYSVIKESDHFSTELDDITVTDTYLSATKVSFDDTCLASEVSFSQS
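TRHR-expressing cells loaded with fluo-8 calcium dye were read kinetically (ex 480/em 530) during compound addition, then stimulated with an EC20 of TRH (10 nM final). Enhancement of the Gq-mediated intracellular calcium response was scored.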
D1 potentiator: potentiators of human D1 dopamine receptor; AID 504651; P21728; HEK293 TREx D1 cells, calcium flux, dopamine EC20 potentiation; 360,000 tested, 0.036% active; potentiation, % at 10 µM; in the data active means potentiation above about 30%; further: 0% is about no effect
LDHA inh: blocks human lactate dehydrogenase A. P00338. purified LDHA, NADH/diaphorase-resazurin fluorescence; hits give low values. 480,000 tested, 0.15% active. activity change, % (values are at about 110 or 230 µM); in the data active means activity change below about -30%; inconclusive means mostly about -25% to -30%;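 further: plate controls were DMSO wells for no effect and wells without enzyme for full effect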
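Human LDH5 at 2 nM final in Tris HCl pH 7.4 with 0.06 mM NADH and 0.2 mM pyruvate, reacted 5 minutes at room temperature. Remaining NADH coupled via diaphorase/resazurin; resorufin fluorescence read at 0 and 20 minutes, normalized to enzyme-free and DMSO wells.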
TRHR ag: TRH receptor (human) agonism | P34981 | TRHR cells, calcium flux fluo-8, FDSS agonist mode | 360,000 tested, 0.18% active | activation, % at 2 µM; further: 0% is about no effect
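TRHR-expressing cells, plated overnight in medium with 10% serum, were loaded with fluo-8 calcium dye at room temperature. After a 10 s baseline, library compound was pin-added and calcium release was recorded kinetically (ex 480/em 530) as agonist response.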
D1 ag: human D1 receptor agonism. HEK293 T-REx D1 cells, calcium flux, agonist mode. activation, % at 2 µM. 360,000 tested, 1% active. AID 504660; further: 0% is about no effect
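Tetracycline-induced HEK293 TREx D1 cells, force-coupled to calcium signalling, were dye-loaded with a no-wash calcium kit. Compound was pin-added after a 10 s baseline. Fluorescence was read kinetically at 1 cycle/s for 180 s, with calcium rises flagged as agonism.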
D1 antag: antagonists of human D1 dopamine receptor. P21728. HEK293 TREx D1 cells, calcium flux, dopamine EC80; hits give low values. activity change, negative = inhibition, % at 10 µM. 360,000 tested, 3.2% active. AID 504652; in the data active means activity change below about -30%; further: on the % scale 0 is the no-effect control and ±100 the full control effect
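After overnight tetracycline induction at 30 C, force-coupled D1 HEK293 cells took up a no-wash calcium dye at room temperature. Compounds were added and monitored 180 s, and the response to EC80 dopamine was then recorded.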
An asterisk follows results filed as active. Unless noted, no stated cut-off is given here; in the data, active means activation above about 30%; inactive means the rest.

Results for COc1ccccc1-c1cccc([C@@H]2C[C@H]3[C@H](CON3C)CN2C(=O)CCc2ccccc2)c1 ?
LDHA inh: 4.0

How did CCOC(=O)C1CCCN(C(=O)c2ccc3c(c2)NC(=O)C(N2CCOCC2)S3)C1 (stereo unspecified) do in these assays?
TRHR enhancer: -6.3; D1 potentiator: -1.4; LDHA inh: -2.0; TRHR ag: -0.6; D1 ag: -0.3; D1 antag: -30.7*

Results for COc1ccc2c(c1)c1c(c(=O)n(Cc3ccccc3)c(=O)n1CC(=O)Nc1cc(C)cc(C)c1)n2C ?
TRHR enhancer: 2.7; D1 potentiator: 0.2; LDHA inh: -3.7; TRHR ag: 0.1; D1 ag: 0.7; D1 antag: 2.3

Results for COc1cccc(C2CC(=O)Nc3c(C(=O)O)cn(-c4cccc(Cl)c4)c32)c1OC (stereo unspecified) ?
LDHA inh: 7.2

How did COC(=O)C1=C(C)N(Cc2ccc(OC)cc2)C(=O)/C1=C\c1ccco1 do in these assays?
TRHR enhancer: -3.9; D1 potentiator: -9.8; LDHA inh: 0.1; TRHR ag: 0.4; D1 ag: 2.0; D1 antag: -34.3*

Results for CSc1ccccc1NC(=O)c1ccc(CSc2ccccc2)cc1 ?
LDHA inh: 7.9

Results for COc1cccc(-c2ccc(NC(=O)C3CCCN(Cc4cnc(C)n4C)C3)cc2)c1 (stereo unspecified) ?
TRHR enhancer: -5.3; D1 potentiator: -17.3; LDHA inh: -8.6; TRHR ag: 1.2; D1 ag: 5.2; D1 antag: -3.5

What do the screens show for `COc1ccc2c(c1)CC(N1CCN(C)CC1)c1cc(OC)ccc1S2` (stereo unspecified)?
LDHA inh: -5.4

What do the screens show for `Cc1cc(SCC(=O)OCC(=O)NC(C)c2ccccc2)c(C)cc1Br` (stereo unspecified)?
TRHR enhancer: 13.8; D1 potentiator: -1.4; LDHA inh: 3.0; TRHR ag: 0.4; D1 ag: 8.2; D1 antag: -41.3*

How did O=C(NC(=S)NCc1cccnc1)c1cc2ccccc2o1 do in these assays?
TRHR enhancer: -4.2; D1 potentiator: 2.4; LDHA inh: -2.0; TRHR ag: -0.1; D1 ag: 6.4; D1 antag: -3.0

How did Cc1nc2ccccc2cc1OCc1ccc(Cl)cc1 do in these assays?
TRHR enhancer: 2.8; D1 potentiator: 5.6; LDHA inh: -1.5; TRHR ag: 0.1; D1 ag: 11.5; D1 antag: -12.2

How did CCN(C(=O)c1sc2nc3n(c(=O)c2c1C)CCCC3)c1ccccc1F do in these assays?
TRHR enhancer: 2.5; D1 potentiator: 2.6; LDHA inh: -1.4; TRHR ag: 2.5; D1 ag: 35.3*; D1 antag: -36.8*

What do the screens show for `Cc1ccc(-c2cc(C(F)(F)F)c(C#N)c(SCC(=O)Nc3ccccc3F)n2)cc1`?
TRHR enhancer: 6.4; D1 potentiator: -4.1; LDHA inh: -9.5; TRHR ag: 18.0; D1 ag: 71.8*; D1 antag: -1.7

How did CC(=O)Nc1ccc(NC(=O)CCc2nc3c(C)nn(-c4ccccc4)c3n(C)c2=O)cc1 do in these assays?
LDHA inh: 11.1

What do the screens show for `CN1CCN(CC(=O)C(C#N)c2ccccc2)CC1` (stereo unspecified)?
LDHA inh: 6.5

Results for COc1ccc(-c2ccc3c(c2)S(=O)(=O)c2cccc(C(=O)NC[C@@H]4CCCO4)c2C3=O)cc1OC ?
TRHR enhancer: 2.6; D1 potentiator: -2.7; LDHA inh: -0.3; TRHR ag: -0.3; D1 ag: -0.7; D1 antag: -35.8*

Results for CC(C)C[C@H](NC(=O)c1nc[nH]c1C(=O)NC(c1ccccc1)c1ccccc1)C(=O)OC(C)(C)C ?
TRHR enhancer: -12.0; D1 potentiator: -5.2; LDHA inh: 2.8; TRHR ag: 0.5; D1 ag: 10.7; D1 antag: -32.8*

How did O=C(OCn1ncc(Cl)c(Cl)c1=O)c1ccc(C(F)(F)F)cc1 do in these assays?
TRHR enhancer: -13.3; D1 potentiator: -4.2; LDHA inh: -15.7; TRHR ag: 0.1; D1 ag: 0.5; D1 antag: -48.3*

Results for COc1cc(C(=O)NNC(=O)C2CSC3(C)CCC(=O)N23)cc(OC)c1OC (stereo unspecified) ?
TRHR enhancer: 1.5; D1 potentiator: -3.0; LDHA inh: -3.6; TRHR ag: 2.6; D1 ag: 2.8; D1 antag: -40.0*

Results for CN(C)CCNC(=O)COc1ccc(C23CC4CC(CC(C4)C2)C3)cc1 ?
TRHR enhancer: 2.0; D1 potentiator: -2.7; LDHA inh: -3.1; TRHR ag: 1.5; D1 ag: 32.6*; D1 antag: 6.6

Results for CCOc1cc(C2C3=C(CCCC3=O)OC3=C2C(=O)CCC3)cc(Br)c1OCC(=O)O ?
LDHA inh: -33.2*

Results for CC(C)Nc1nc(NC(C)(C)C)nc(Oc2ccc(=O)n(C)n2)n1 ?
TRHR enhancer: -1.7; D1 potentiator: -0.1; LDHA inh: 1.2; TRHR ag: 0.4; D1 ag: 47.2*; D1 antag: 13.9

How did O=C(Nc1ccc[nH]c1=O)c1cc[n+]([O-])cc1 do in these assays?
LDHA inh: 34.6

Results for CCN(CC)CCCNC(=O)Cn1cc2c(n1)CCC(C)C2 (stereo unspecified) ?
TRHR enhancer: -1.1; D1 potentiator: -3.6; LDHA inh: -4.5; TRHR ag: -0.3; D1 ag: 1.3; D1 antag: -41.0*

How did Cc1ccc(C2=NN(S(C)(=O)=O)C(c3cccs3)C2)cc1 (stereo unspecified) do in these assays?
TRHR enhancer: -20.6; D1 potentiator: -11.2; LDHA inh: -3.5; TRHR ag: 0.1; D1 ag: 0.4; D1 antag: -48.4*

What do the screens show for `Cc1cc(C(=O)CSc2n[nH]c(N)n2)c(C)n1-c1ccc2c(c1)OCO2`?
TRHR enhancer: 1.6; D1 potentiator: -0.1; LDHA inh: 3.2; TRHR ag: 0.0; D1 ag: 0.8; D1 antag: -39.6*

Results for COc1ccc(CCNC(=S)Nc2ccccc2)cc1 ?
TRHR enhancer: 0.2; D1 potentiator: -13.8; LDHA inh: -1.3; TRHR ag: -2.3; D1 ag: 7.0; D1 antag: -36.1*

Results for O=C(NNC(=S)NCc1ccc(Cl)cc1)c1cccnc1 ?
TRHR enhancer: -3.5; D1 potentiator: -1.2; LDHA inh: -2.1; TRHR ag: 0.3; D1 ag: 2.7; D1 antag: -35.2*

How did Cc1nc2cc(NC(C)C(=O)Nc3ccccc3C)ccc2o1 (stereo unspecified) do in these assays?
LDHA inh: 84.8

Results for COc1ccc(NC(=O)Nc2ccc(C(C)C)cc2)cc1 ?
TRHR enhancer: -14.9; D1 potentiator: -8.8; LDHA inh: -5.3; TRHR ag: -0.4; D1 ag: -0.4; D1 antag: -36.5*

How did CCOc1cc(C)c(S(=O)(=O)Nc2ccc3cn[nH]c3c2)cc1C do in these assays?
TRHR enhancer: 2.3; D1 potentiator: 3.5; LDHA inh: 6.2; TRHR ag: -0.3; D1 ag: 32.6*; D1 antag: -13.1

What do the screens show for `CCOc1ccc(C)cc1S(=O)(=O)n1nc(C)cc1C`?
TRHR enhancer: -3.7; D1 potentiator: -1.1; LDHA inh: -2.8; TRHR ag: -0.6; D1 ag: -0.5; D1 antag: -8.0

What do the screens show for `COc1ccc(C(=O)O)cc1NC(=S)NC(=O)CSc1ccc(Cl)cc1`?
TRHR enhancer: -3.0; D1 potentiator: -3.0; LDHA inh: -9.7; TRHR ag: 0.4; D1 ag: 3.3; D1 antag: -74.5*

Screening data: PubChem BioAssay, National Center for Advancing Translational Sciences (NCATS)
